Results reported in PubChem BioAssay.
Calls of active or inactive are those of the source.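 The calls were made as follows, unless noted: active = inhibition of the reporter signal at or above 50%; inactive = inhibition below 50%.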

Legend:
[1] = inhibitors of TNFa-induced NFkB p65 translocation, primary screen, imaging, HUVEC, MLSMR starter and 10KST1 sets (AID 438;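 active = inhibition above 20% together with a positive visual image hit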;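 also: compound added about 3h40 before a 20 min TNFalpha stimulation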;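 as to inhibition: signal is the nuclear over cytoplasmic p65 intensity ratio per well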); details: HUVEC TNFa-induced p65 nuclear translocation; cell count: measured here: nuclei count (cytotoxicity indicator), at 2.08 µM; inhibition: at 2 µM, stronger effect = higher value, 0% TNFa-plus-vehicle, 100% no-TNFa wells
[2] = reduction of polyQ htt aggregates in cells – imaging, exon1htt(103Q)mCFP cells, high-content imaging, primary screen (AID 483;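 active = visual image review flags a hit and inhibition of aggregation exceeds 20%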;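 also: compound exposure lasted 3 days before fixation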;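 as to nuclei count: percent of the per-plate median nuclei count of sample wells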); details: exon1htt(103Q)mCFP cell line, aggregate imaging, at 2 µM; inhibition of aggregation: stronger effect = higher value; nuclei count: measured here: cell count, toxicity
[3] = endothelial E-selectin expression blockers – imaging, HUVEC, immunofluorescence, MLSMR starter and 10KST1 sets, primary screen (AID 487;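 active = visually confirmed hit in the image check and inhibition above 20%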;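 as to inhibition: signal is fraction of cell area covered by stained E-selectin grains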;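 as to nuclei count: 100% = median nuclei count of all wells on the same plate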); details: HUVEC TNFalpha-induced E-selectin immunofluorescence imaging, at 2 µM; inhibition: stronger effect = higher value; nuclei count: measured here: cell number, toxicity
[4] = target: Voltage-gated potassium channel subunit beta-2 (Rattus norvegicus) (UniProt P62483); experiment: inhibitors of rat Kvbeta2 reductase activity – biochemical, NADPH fluorescence, primary screen (AID 622;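 active = fluorescence slope higher than the sample average by over 3 SD, cut at about -0.22 in these data, passing the limit was not always enough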;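 also: slope of raw intensity against log time taken from 70 to 1610 s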); details: recombinant KvBeta, 4-cyanobenzaldehyde reduction, at 10 µM, stronger effect = higher value
Chain of Voltage-gated potassium channel subunit beta-2 (Rattus norvegicus) (P62483 whole entry, looked up): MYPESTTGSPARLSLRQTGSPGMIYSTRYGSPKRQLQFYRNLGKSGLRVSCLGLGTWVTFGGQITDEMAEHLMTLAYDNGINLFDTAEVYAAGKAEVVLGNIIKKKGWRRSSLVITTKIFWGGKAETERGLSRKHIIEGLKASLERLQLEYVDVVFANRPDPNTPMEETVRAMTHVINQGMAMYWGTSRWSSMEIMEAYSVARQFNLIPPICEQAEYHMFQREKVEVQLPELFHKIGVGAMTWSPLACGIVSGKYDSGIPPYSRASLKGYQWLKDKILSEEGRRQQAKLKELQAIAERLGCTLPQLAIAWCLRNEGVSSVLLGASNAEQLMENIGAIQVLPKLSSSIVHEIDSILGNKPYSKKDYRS

[5] = target: Voltage-gated potassium channel subunit beta-2 (Rattus norvegicus) (UniProt P62483); experiment: enhancers of rat Kvbeta2 NADPH turnover – biochemical, NADPH fluorescence, primary screen (AID 623;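 active = NADPH fluorescence slope more negative than the mean of all samples by about 3 SD, 99.7% confidence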;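 also: fluorescence intensity change per second fitted from 20 to 320 s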); details: Recombinant KvBeta, NADPH fluorescence decrease slope, 10 min; at 10 µM; stronger effect = lower value
[6] = target: Alpha-2C adrenergic receptor (Homo sapiens) (UniProt P18825); experiment: compounds altering alpha2C-coupled GIRK flux – cell-based, HEK293 alpha2C/GIRK1/2, thallium flux, primary screen (AID 624;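 active = fluorescence slope after compound addition differing from the mean of all screened samples at 99.7% confidence, in either direction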;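 also: slope of fluorescence ratio to pre-addition baseline per second over 15 to 24 s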); details: thallium flux BTC fluorescence, at 10 µM, actives lie on both sides
Chain of Alpha-2C adrenergic receptor (Homo sapiens) (P18825 whole entry, looked up): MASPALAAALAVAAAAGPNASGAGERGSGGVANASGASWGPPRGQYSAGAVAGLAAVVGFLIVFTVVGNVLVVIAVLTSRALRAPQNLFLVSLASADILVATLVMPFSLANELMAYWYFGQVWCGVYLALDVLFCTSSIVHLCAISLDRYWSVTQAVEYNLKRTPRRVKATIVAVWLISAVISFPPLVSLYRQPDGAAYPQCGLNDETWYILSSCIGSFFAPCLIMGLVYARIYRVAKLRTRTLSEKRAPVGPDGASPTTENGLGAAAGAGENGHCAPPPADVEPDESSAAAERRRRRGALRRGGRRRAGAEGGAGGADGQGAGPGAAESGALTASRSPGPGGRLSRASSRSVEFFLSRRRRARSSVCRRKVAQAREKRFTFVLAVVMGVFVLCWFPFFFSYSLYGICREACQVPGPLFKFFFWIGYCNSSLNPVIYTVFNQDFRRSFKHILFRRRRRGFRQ

[7] = blockers of RIG-like receptor reporter activation – cell-based, Sendai virus stimulus, luciferase, 10K MLSCN set, TLR/RLR signaling modifier project, primary screen (AID 602276;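 active = inhibition at or above 50% at 10 µM; inactive = inhibition below 50%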;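 also: firefly luciferase from ISG56 promoter only with Renilla not read in this screen; 0% = Sendai virus plus DMSO and 100% = medium plus DMSO without virus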); details: HEK293 RL24 IRF3 luciferase reporter, at 10 µM, stronger effect = higher value
[8] = TLR3 IRF3 reporter activation blockers – cell-based, poly I:C stimulus, luciferase, 10K MLSCN set, primary screen (AID 602277); details: HEK293-TLR3 RL24 IRF3 luciferase reporter, at 10 µM, stronger effect = higher value

Structure (SMILES) | cell count [1] | inhibition [1] | inhibition of aggregation [2] | nuclei count [2] [%] | inhibition [3] | nuclei count [3] [%] | fluorescence slope [4] | NADPH fluorescence slope [5] | slope [6] | inhibition [7] | inhibition [8]
COc1ccc(-c2cc(C(F)(F)F)nc(N3CCN(c4ccc(F)cc4)CC3)n2)cc1OC | 827 | -10.7% (inactive) | -2.4% (inactive) | 105 | -107% (inactive) | 122 | -0.52 (inactive) | 2.2e-05 (inactive) | 0.00763 (inactive) | -20.5% (inactive) | -7.7% (inactive)
CCN(C(=O)COC(=O)c1cc(C)n(-c2ccc(F)cc2)c1C)C1CCS(=O)(=O)C1 (centres undefined) | 496 | -3.4% (inactive) | -3.9% (inactive) | 114 | -35.5% (inactive) | 115 | -0.537 (inactive) | 3.5e-06 (inactive) | 0.00451 (inactive) | 13.2% (inactive) | 13% (inactive)
O=C(COc1ccccc1F)NC1CC1 | 235 | -13% (inactive) | 14.4% (inactive) | 92.8 | 19.9% (inactive) | 100 | -0.395 (inactive) | -4.8e-05 (inactive) | 0.0037 (inactive) | -0.955% (inactive) | 11% (inactive)
O=C(NCCCCNC(=O)c1cccnc1)c1cccnc1 | 514 | 10.1% (inactive) | 8.2% (inactive) | 99.6 | -31.4% (inactive) | 116 | -0.64 (inactive) | 3.6e-05 (inactive) | 0.00666 (inactive) | 13.9% (inactive) | 26.9% (inactive)
O=C(NCc1cccnc1)C1c2ccccc2C(=O)N1Cc1ccco1 (centres undefined) | 408 | 4.7% (inactive) | 7% (inactive) | 115 | 50.4% (inactive) | 113 | -0.595 (inactive) | -1.9e-05 (inactive) | 0.00603 (inactive) | 5.3% (inactive) | 11% (inactive)
COC(=O)CCC(=O)Nc1cccc(Cl)c1 | 205 | 42.5% (active) | 5% (inactive) | 99.2 | -12.1% (inactive) | 94.4 | -0.593 (inactive) | -3.8e-05 (inactive) | 0.00629 (inactive) | 3.5% (inactive) | 17.1% (inactive)
Cn1c(=O)c(=O)n(C)c2cc(S(=O)(=O)N3CCCCC3)ccc21 | 289 | 0.7% (inactive) | 22.5% (inactive) | 83.6 | -3.4% (inactive) | 87.6 | -0.426 (inactive) | -7.3e-05 (inactive) | 0.00642 (inactive) | 14.8% (inactive) | 14.6% (inactive)
Cc1c(C(=O)OCCOC(C)C)[nH]c2c1C(=O)CC(c1ccco1)C2 (centres undefined) | 482 | 18% (inactive) | -3.7% (inactive) | 5.8 | -59.6% (inactive) | 83.1 | -0.553 (inactive) | -3.5e-05 (inactive) | 0.00564 (inactive) | 13.8% (inactive) | 82.1% (active)
COc1ccc(CCN2CC(O)=C(c3nc4ccccc4c(=O)[nH]3)C2=N)cc1OC | 642 | -0.8% (inactive) | -7.4% (inactive) | 83.2 | -35.6% (inactive) | 98.6 | -0.489 (inactive) | -1e-06 (inactive) | 0.00682 (inactive) | 2.39% (inactive) | 7.15% (inactive)
CC(NS(=O)(=O)c1ccccc1)C(c1cccs1)N1CCN(C)CC1 (centres undefined) | 445 | -6.7% (inactive) | -18.1% (inactive) | 111 | -262% (inactive) | 137 | -0.321 (inactive) | -9.7e-06 (inactive) | 0.00347 (inactive) | 20.5% (inactive) | 36.2% (inactive)
CC(=O)c1cccc(N(CC(=O)N2CCCC2)S(C)(=O)=O)c1 | 529 | -5.4% (inactive) | 14.6% (inactive) | 88.4 | -11.1% (inactive) | 94.9 | -0.467 (inactive) | 2.1e-05 (inactive) | 0.00662 (inactive) | 13.6% (inactive) | 20% (inactive)
O=C(CSCCSCC(=O)c1ccco1)c1ccco1 | 594 | -6.1% (inactive) | -12% (inactive) | 84.7 | -44.4% (inactive) | 138 | -0.421 (inactive) | -6.5e-05 (inactive) | 0.00644 (inactive) | 7.09% (inactive) | 7.22% (inactive)
CC1CN(CC(O)COc2ccccc2C(C)(C)C)CC(C)O1 (centres undefined) | 609 | -29.6% (inactive) | -10.6% (inactive) | 108 | -32.5% (inactive) | 101 | -0.509 (inactive) | 1.1e-05 (inactive) | 0.00559 (inactive) | 10.2% (inactive) | 23.2% (inactive)
Cc1cc(C)cc(OCC(=O)NC2=NCCS2)c1 | 311 | -11.8% (inactive) | 2.3% (inactive) | 165 | -76% (inactive) | 115 | -0.573 (inactive) | 1.2e-05 (inactive) | 0.00659 (inactive) | -3.94% (inactive) | -24% (inactive)
